According to ChEMBL document CHEMBL4513216, “Probing the Open Global Health Chemical Diversity Library for Multistage-Active Starting Points for Next-Generation Antimalarials” (ACS Infect Dis, 2020):
Out of some 68,000 compounds screened, about 2,700 (4%) showed an effect of 50% or more. What follows is part of a selection rich in strong results, with near analogues and random picks from the rest.

The compounds below were run on Plasmodium berghei (assay: Screen against P. berghei liver stage (PbLuc), transformed with Luciferase, at 2uM). Details: tested at 2 uM.
Assay type: functional, HepG2

| SMILES | INHIBITION |
| --- | --- |
| c1cncc(-c2noc(CN3CCCC(Cn4cncn4)C3)n2)c1 (centres undefined) | -9.22% |
| Cc1cnc(N)c(C(=O)C2CCN(C(=O)c3cnc(C)cn3)CC2)c1 | 25.72% |
| Cc1cc(C)n(CC(=O)N2C[C@H]3CC[C@@H](C2)N(CC2CCC2)C3)c(=O)n1 | 41.07% |
| CN(Cc1ccoc1)C(=O)CN1C(=O)OC(C)(C)C1=O | 0.85% |
| CCn1c(NCc2ccccc2)nc2c(C)nn(C)c2c1=O | -1.65% |
| CCCc1cc(NCCN2CCNC2=O)n2nccc2n1 | 68.39% |
| Cc1nc(C)n(CC2CCCCN2CC(=O)NC(C2CC2)C2CC2)n1 (centres undefined) | 17.75% |
| Cc1nc(CSCCC(=O)Nc2cccc(N3CCNC3=O)c2)cs1 | 54.82% |
| COC(=O)c1c(C(F)(F)F)cnc(OC)c1Cl | 53.54% |
| CCN(CC)C(CNCc1ccc(C)o1)c1ccco1 (centres undefined) | 15.89% |
| O=C1NCC(C(=O)Nc2ncc(Cc3ccc(F)cc3)s2)N1 (centres undefined) | 21.39% |
| N#Cc1c(F)cccc1Nc1cnn(CC(N)=O)c1 | -58.5% |
| O=C(O)[C@H]1OCC(=O)N(Cc2cccc(F)c2)[C@@H]1c1ccc(Cl)cc1 | -4.48% |
| O=C(c1cocn1)N1C[C@H]2CCC[C@@]2(COc2ccccn2)C1 | -14.27% |
| CN(C)CC1CSCCCN1C(=O)c1ccc(-n2cccc2)cc1 (centres undefined) | 15.49% |
| O=C(c1ccoc1)N1CCn2cnc(COCC3CC3)c2C1 | 41.79% |
| COc1ccc(C)cc1CC(=O)Nc1cc(C)n[nH]1 | -19.45% |
| COCCCN1CCCN(C(C)C(=O)Nc2cccc(I)c2)CC1 (centres undefined) | 42.76% |
| Cn1c(=O)oc2ccc(Nc3ncc(C#N)cc3Cl)cc21 | -4.24% |
| CCCN1CCC(c2nc3ccc(-c4ccccc4)cn3n2)CC1 | 13.16% |
| Cn1ncc(N2CCOC(CCNC(=O)NC(C)(C)C)C2)cc1=O (centres undefined) | 39.32% |
| O=C(CN1CC(n2cccn2)C1)NCCc1c[nH]c2ccccc12 | 25.74% |
| Cc1nnc(N2CCCC3(CN(Cc4cnn(C)c4)CCO3)C2)o1 (centres undefined) | 16.39% |
| COCCCn1cnnc1C(C)NC(=O)c1[nH]c2ccc(C)cc2c1C (centres undefined) | 23.6% |
| CCOC(=O)c1cc2n(n1)CCCO2 | 4.95% |
| CC(C)S(=O)(=O)NCC1CCCN(C(=O)c2ccc3c(c2)OCCO3)C1 (centres undefined) | 21.39% |

| SMILES | INHIBITION |
| --- | --- |
| O=C(N[C@H]1COC[C@@H]1N1CCCC1)c1c[nH]nc1C1CCCCC1 | 77.54% |
| Cc1ccc(CC(=O)N2CCCC(n3ccnc3C(C)C)C2)cn1 (centres undefined) | 28.65% |
| CC1CCC(O)(CSc2nnnn2C)CC1 (centres undefined) | 4.91% |
| COc1ccc(C2=Nn3c(CCCN)nnc3-c3ccccc3C2)cc1 | 6.9% |
| O=C1[C@@H]2CCN(C3CCOCC3)C[C@@H]2OCCN1Cc1cccnc1 | 4.08% |
| CS(=O)(=O)Cc1cc(Cl)c2c(c1)OCCCO2 | 45.82% |
| CC(C)Oc1cccc(C(=O)C2CCCN(C(=O)c3cncs3)C2)c1 (centres undefined) | 30.07% |
| COCCN1C=NC2(CCC(C(=O)Nc3ccc(C)cc3)CC2)C1=O (centres undefined) | -76.06% |
| Cc1nn(C)c(C)c1C1SCC(=O)Nc2c1c(O)nn2C(C)C (centres undefined) | 4.89% |
| CC(C)c1cc(N[C@@H](CO)C(N)=O)n2nccc2n1 | 50.42% |
| COc1cccc(-n2nnc(C(=O)N3CCN(C)CC3C)c2C)c1 (centres undefined) | 89.42% |
| O=C(N[C@@H]1CN[C@H]2CCCO[C@H]21)c1cccnc1 | 33.69% |
| CSc1ccc(NCc2csc(CS(C)(=O)=O)n2)cc1F | 28.95% |
| Cc1ccccc1C(=O)NC1CCN(c2cnn(C)c2)C1=O (centres undefined) | 52.08% |
| CCc1ccc(NC(=O)N2C[C@@H]3C[C@H](C(=O)NC4CCC4)[C@H](C2)O3)cc1 | 25.08% |
| CCN(Cc1ccccc1)C(=O)CN1CCOC(Cn2cncn2)C1 (centres undefined) | 32.41% |
| CN(C)c1ccc(NC(=O)C2CN(Cc3ccccc3)CCO2)cn1 (centres undefined) | 12.94% |
| Cc1ncoc1C(=O)N1CCc2[nH]nc(-c3ccc4c(c3)OCO4)c2C1 | -4.53% |
| CN1CCC(N(C)c2ccccc2CNCc2ccco2)CC1 | 24.6% |
| CCOCC1CN(C(=O)c2ccco2)Cc2cnn(CC)c21 (centres undefined) | 16.87% |
| Clc1ccccc1CCn1ccnc1-c1cn(C2CCNCC2)nn1 | -30.83% |
| CC(C)CNC(=O)c1ccc(NC(=O)NC(C)c2ccccn2)cc1 (centres undefined) | -17.17% |
| Cc1nnc(SCC(=O)NCc2ccc3c(c2)CCC(=O)N3)n1C | 26.03% |
| Cc1cnc(C(=O)N2CCCC(n3cncn3)C2)cn1 (centres undefined) | -43.79% |
| Cc1ccc(CN2CC[C@H]3[C@H](CO[C@H]3CN(C)C)C2)o1 | -0.69% |
| Cc1c(Cl)c(C(=O)N2C[C@@H](C(=O)O)[C@H](c3cccnc3)C2)nn1C | 69.71% |

| SMILES | INHIBITION |
| --- | --- |
| COC1CCN(CCNc2ncc(Br)cc2C)CC1 | -4.26% |
| COc1cccn(CC(=O)N(C)CCC2CCOCC2)c1=O | 69.67% |
| CN(C)C(=O)CN1CCC2(CCN(C(=O)N3CCCC3)CC2)C1=O | -4.75% |
| C/N=C1\c2cc3cc(OC)ccc3n2CCN1Cc1ccccc1 | -2.66% |
| CN1CCCCC[C@@H]2[C@@H]1[C@H](c1ccccc1)CN2C(=O)c1cccnc1 | 31.28% |
| COCC1CN(c2ccc(Cl)cc2C#N)CCO1 (centres undefined) | 29.3% |
| CC(=O)N1CCCC(c2cnc(-c3c(C)nn(C)c3C)cn2)C1 (centres undefined) | 20.08% |
| Cn1nc(-c2cccs2)cc1[C@H]1CN2CC[C@H]1C[C@@H]2CN | 34.24% |
| Cn1cc(CN2CCn3cc(CNC(=O)c4cccn4C)nc3C2)cn1 | 16.22% |
| CCN1CC2(CNCCN(C(=O)Nc3ccccc3)C2)CC1=O (centres undefined) | 17.77% |
| CCCc1nc(CN(CC)Cc2ccc(S(C)(=O)=O)cc2)no1 | -5.31% |
| CCS(=O)(=O)N1CC[C@@H]2[C@H](CC1)N(CC(C)C)CCS2(=O)=O | 40.5% |
| CCN1C(=O)C(C#N)=C(C)/C(=C/C2=Cc3ccccc3OC2)C1=O | 45.67% |
| COc1ccnc(N2C[C@H]3CC[C@@H](C2)N(CC2CC2)C3)n1 | 57.41% |
| O=C(CCc1ccccc1)C1CCCN(Cc2cncn2C2CC2)C1 (centres undefined) | 21.67% |
| CC(C)c1ncc2c(n1)CN(Cc1nc(Cc3ccccc3)no1)CC2 | 6.12% |
| CC(C)c1ccc(CCC(=O)N(C)C2CCN(C)C2=O)cc1 (centres undefined) | 71.91% |
| c1c[nH]c(-c2cn(CCSc3cnn[nH]3)nn2)n1 | 11.19% |
| CN(CCC#N)C(=O)CN(C1CC1)C1CCc2ccccc21 (centres undefined) | 63.73% |
| O=C(NCCn1ccnc1)N1CCN(c2nccs2)CC1 | -16.42% |
| CN(Cc1ccsc1)C(=O)c1ccc(C2CCCO2)s1 (centres undefined) | -15.11% |
| Clc1cnc(NCc2ccccc2N2CCOCC2)nc1 | -2.35% |
| Cc1noc2ncc(C(=O)N3CCCC3c3ccncc3)cc12 (centres undefined) | -52.51% |
| N#Cc1ncn(CCC(=O)Nc2ccc(F)c(F)c2)n1 | 57.92% |
| CN(C)C(C(=O)N1CCN(CCn2cccc2)CC1)c1ccc(F)cc1 (centres undefined) | 31.51% |
| CNc1nc2c(s1)C(c1ccccc1F)CC(=O)N2 (centres undefined) | -37.62% |

| SMILES | INHIBITION |
| --- | --- |
| Cc1nc(N2CCOc3ccc(CO)cc3C2)c2nc(C)oc2n1 | 34.52% |
| Cc1ccc2c(c1)Oc1ncccc1C(=O)N2 | 9.43% |
| COc1ccc(CCN2CCOC(Cn3nc(C)nc3C)C2)cc1 (centres undefined) | 34.97% |
| CN(Cc1cncnc1)[C@@H]1CN(C(=O)c2ccco2)[C@@H]2CCCO[C@H]12 | 8.17% |
| c1cc(CNCc2ccnc(N3CCOCC3)c2)c2c(c1)OCCO2 | 1.22% |
| O=C(NCc1nn(-c2ccccc2)c2c1CCC2)NC1CCC(O)CC1 (centres undefined) | -43.23% |
| O=C(NCC1CCC(c2nnc(-c3cccnc3)o2)CC1)C1CC1 (centres undefined) | 43.77% |
| CCN(CC)Cc1cc(C(=O)N2CCC3(CC2)NCCNC3=O)c(C)o1 | 64.71% |
| COc1ccc(OCCC(=O)N2CCCC2Cn2cccn2)cc1 (centres undefined) | -28.79% |
| CC(C)n1nc(CN2CCCC2)c2c1CN(CC1CC1)CC2 | -29% |
| O=C(C1CCC1)N1C[C@@H]2CN(c3ccccc3)C(=O)[C@@H]2C1 | 49.07% |
| OC(CN1CC(n2cccn2)C1)c1ccc2c(c1)OCCO2 (centres undefined) | -28.22% |
| Cc1cc(CN2CCC(N(C)Cc3noc(C4CC4)n3)C2)no1 (centres undefined) | -17.31% |
| COc1cccc(CN2CCCC3(CCN(C(=O)[C@H]4CCCO4)C3)C2)c1 (some centres undefined) | 21.89% |
| O=C1CCSCC(C(=O)N2CCN(C3CCCCC3)CC2)N1 (centres undefined) | 51.94% |
| O=C1CCCN1CCCC(=O)N1CCCC(Cc2cccnc2)C1 (centres undefined) | -11.81% |
| Cc1nn(C)c(C)c1CN(C)C(C(=O)O)c1ccc(F)cc1F (centres undefined) | 13.99% |
| O=C(c1ccc(-n2cnnc2)cc1Cl)N1CCCC2(CCNC2)C1 (centres undefined) | 57.75% |
| Cn1cc(CN2CC[C@@H]3O[C@H](C(=O)N4CCOCC4)C[C@@H]32)cn1 | 86.68% |
| Cc1nn(C(C)C)c(C)c1CN1CCN(C2CCCCC2)C(=O)C1 | -22.72% |
| O=C(NCCN1CCOC1=O)c1ccc2sccc2c1 | 61.27% |
| CCc1ccc(CN(C)Cc2nc(-c3cnccn3)no2)nc1 | -16.76% |
| CCCn1ccnc1CN1CCc2[nH]cnc2C1Cc1ccccc1 (centres undefined) | -76.22% |
| CC(Cn1cccn1)NCc1nc(-c2cccs2)no1 (centres undefined) | 51.21% |
| Cc1cc(NCc2ccccc2CN2CCCCC2)n2ncnc2n1 | -1.87% |
| c1ccc(OC2COC3(CCN(Cc4ccccn4)CC3)C2)cc1 (centres undefined) | 62.15% |
